Reference: ChEMBL document CHEMBL3433997, “St. Jude Leishmania screening dataset” (2016)

Assays:
Assay type in all cases: functional
[1] = target: Solute carrier family 2, facilitated glucose transporter member 1 (Homo sapiens) (UniProt P11166); test: ST_JUDE_LEISH: Cytotoxicity at 2uM final concentration against transgenic Leishmania Mexicana promastigotes LmGLUT1 that are glucose transport deficient and complemented with the human glucose transporter GLUT1. Activity is measured by DNA content using SYBR green in vitro
[2] = target: Hexose transporter 1 (Plasmodium falciparum) (UniProt O97467); test: ST_JUDE_LEISH: Cytotoxicity at 2uM final concentration against transgenic Leishmania Mexicana promastigotes LmPfHT that are glucose transport deficient and complemented with the Plasmodium falciparum hexose transporter. Activity is measured by DNA content using SYBR green in vitro
[3] = target: Glucose transporter (Leishmania mexicana) (UniProt O61059); test: ST_JUDE_LEISH: Cytotoxicity at 2uM final concentration against transgenic Leishmania Mexicana promastigotes LmGT2 that are glucose transport deficient and complemented with the L. Mexicana glucose transporter 2. Activity is measured by DNA content using SYBR green in vitro

Solute carrier family 2, facilitated glucose transporter member 1 (Homo sapiens), sequence (P11166 whole entry): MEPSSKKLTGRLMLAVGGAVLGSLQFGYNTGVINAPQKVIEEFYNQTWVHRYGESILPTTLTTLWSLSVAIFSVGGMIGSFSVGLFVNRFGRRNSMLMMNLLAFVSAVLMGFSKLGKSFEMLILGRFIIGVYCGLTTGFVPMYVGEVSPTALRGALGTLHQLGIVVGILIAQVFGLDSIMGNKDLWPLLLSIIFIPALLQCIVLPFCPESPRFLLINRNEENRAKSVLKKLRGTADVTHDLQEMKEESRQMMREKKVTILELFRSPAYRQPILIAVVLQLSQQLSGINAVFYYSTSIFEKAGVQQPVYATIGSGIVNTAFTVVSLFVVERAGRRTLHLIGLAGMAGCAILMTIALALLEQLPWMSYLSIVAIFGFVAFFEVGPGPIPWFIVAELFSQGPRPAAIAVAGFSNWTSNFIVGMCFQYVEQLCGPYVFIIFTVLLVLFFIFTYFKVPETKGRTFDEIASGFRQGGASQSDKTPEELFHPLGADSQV

| SMILES | inhibition [1] | inhibition [2] | inhibition [3] |
| --- | --- | --- | --- |
| Oc1cc(Nc2ccnc3cc(-c4cccc(CN5CCOCC5)c4)ccc23)c(F)cc1Cl | 4.47% | 4.48% | 3.67% |
| O=C(COc1ccc(Cl)c(Cl)c1)NCCCCCN1CCCN(C(=O)Nc2ccc(Cl)c(Cl)c2)CC1 | 4.35% | 3.1% | 2.27% |
| C=CCN(c1nc(NC)nc(NCc2c(OC)cccc2OC)n1)C1CCCC1 | 5.12% | 3.87% | 1.88% |
| Oc1ccc(-c2ccccc2)cc1CN1CCCCCC1 | 1.18% | 2.49% | 1% |
| CN(C)c1cc(C(=O)N[C@@H](Cc2ccccc2)[C@H](O)CNC2CCCCC2)cc2[nH]ccc12 | 5.43% | 4.72% | 7.44% |
| CC(=O)Nc1ccc([N+](=O)[O-])c2c(Br)cccc12 | 8.2% | 8.74% | 10.4% |
| CN1CCN(c2ccc(-c3cc(-c4ccncc4)c(-c4ccc(Cl)c(O)c4)o3)cc2)CC1 | -0.86% | 0% | -1.14% |
| CN(C)CCN(C)Cc1ccc(-c2ccc3c(Nc4ccc(F)cc4Cl)ccnc3c2)o1 | 1.3% | 0.81% | -0.21% |
| CN1CCCN(Cc2cccc(-c3ccc(NC(=O)c4cccc(C#N)c4)cc3)c2)CC1 | 28.9% | 12.9% | 9.31% |
| Clc1ccc(Cn2nc(Br)nc2Br)c(Cl)c1 | -0.61% | -1.03% | -4.56% |
| Cc1cc(C(=O)Nc2ccc3c(c2)CCN3C2CCN(Cc3cc(F)cc(F)c3F)C2)no1 (centres undefined) | -0.31% | 1.36% | 5.53% |
| CS(=O)(=O)CCCNCc1ccc(-c2cc3c(Nc4ccc(OCc5ccccc5)cc4)ncnc3cn2)o1 | 2.89% | 2.8% | 2.01% |
| COc1ccc(NC(=O)Nc2nc3ccccc3s2)cc1N1CCN(C)CC1 | 7.14% | 4.98% | 5.72% |
